Compounds with a hit are over-represented: about 14% of the library has one in this group of screens.
HSD17B inh: qHTS Assay for Inhibitors of HSD17B4, hydroxysteroid (17-beta) dehydrogenase 4 | Potency, µM (doses to about 57.1 µM), for the others: top-dose activity change, negative = inhibition, most hits filed as inhibitors | recombinant HSD17B10, NADH fluorescence kinetic | 3-hydroxyacyl-CoA dehydrogenase type-2 (Homo sapiens), Q99714 | 7.6% of 75,000 active;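 further: the protocol describes HADH2 (HSD17B10) and not the HSD17B4 of the title; potency means the concentration at half of the fitted maximal effect; on the % scale 0 is the no-effect control and ±100 the full control effect; nearly all actives have a fitted effect of over 70% in size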
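His-tagged E. coli-expressed HADH2 at 20 nM in 100 mM Tris-HCl pH 9.0 with 0.01 % Tween-20, preincubated 15 min with compound at room temperature. Reaction with 1 mM NAD+ and 90 uM beta-hydroxybutyryl coenzyme A; NADH fluorescence (360/450 nm) read kinetically over 4 min, last minus first point.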
AID923: qHTS Assay for Allosteric/Competitive Inhibitors of Caspase-1: Spectroscopic Profiling in AFC Spectral Region. compound fluorescence, AFC spectral region (405/520 nm). Potency, µM (doses to about 57.5 µM), inactives show top-dose fluorescence increase, usual class: activators. 1.1% of 75,000 active. AID 923, 2007; further: potency means the concentration at half of the fitted maximal effect; 0% is about no effect
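Baseline compound fluorescence (AFC region, 405 nm ex/520 nm em) taken from the intercept of kinetic reads with 50 nM caspase-1 and 5 uM Ac-WEHD-AFC; normalized to an on-plate AFC standard curve; compounds titrated up to 57 uM.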
CRE Fsk mod: Cell signaling CRE-BLA (Fsk stim). CHO CRE-bla reporter (cAMP response element driving beta-lactamase), forskolin EC10, beta-lactamase ratio. Potency, µM (top dose mostly 38.2 µM), for inactives: at the top dose activity change, negative = inhibition, most hits filed as activators. 2.5% of 71,000 active. AID 662, 2007; active means well fitted activation curve with a large enough effect in the signal ratio, with a control signal flat, not every such curve was filed as active; inconclusive means small, poorly fitted or top-dose-only effect, or effect the other way, or a change in a side signal; the % refers to the signal ratio; further: potency means the concentration at half of the fitted maximal effect; % of control where 0% means no effect
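Beta-lactamase reporter under a cAMP responsive element in CHO cells; compounds tested in titration series against EC10 NKH 477, 3 h at 37 °C. Read-out: CCF4 FRET ratio 460nm/530nm (excitation 405nm) giving %Activity, fitted to AC50.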
A350 autofl: qHTS Assay for Spectroscopic Profiling in A350 Spectral Region; Compound autofluorescence, 340/450 nm, Alexa 350 dye-equivalents; stronger effect = higher value; 11% of 59,000 active; AID 590, 2007; max dye-equivalent concentration, M; in the data active means max dye-equivalent concentration above about 10 nM; inconclusive means mostly about 1.1 nM to 9.6 nM
HADH2 inh: qHTS Assay for Inhibitors of HADH2 (Hydroxyacyl-Coenzyme A Dehydrogenase, Type II); 3-hydroxyacyl-CoA dehydrogenase type-2 (Homo sapiens), Q99714; recombinant HADH2, NADH fluorescence, beta-hydroxybutyryl-CoA; Potency, µM (top dose mostly 57.1 µM), for inactives: at the highest dose activity change, negative = inhibition, actives largely listed as inhibitors; 3.4% of 73,000 active; further: potency means the concentration at half of the fitted maximal effect; on the % scale 0 is the no-effect control and ±100 the full control effect; nearly all actives have a fitted effect of over 60% in size
Target sequence (Q99714 whole entry, looked up, one chain of several): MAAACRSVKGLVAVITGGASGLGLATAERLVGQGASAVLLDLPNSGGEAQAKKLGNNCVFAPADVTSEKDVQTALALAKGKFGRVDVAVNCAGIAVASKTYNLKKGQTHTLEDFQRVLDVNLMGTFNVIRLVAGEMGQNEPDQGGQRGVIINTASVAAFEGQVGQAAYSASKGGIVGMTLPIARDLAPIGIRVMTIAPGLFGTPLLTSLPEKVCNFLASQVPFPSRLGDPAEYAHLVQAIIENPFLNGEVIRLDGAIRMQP
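His-tagged recombinant enzyme from E. coli, 20 nM, preincubated 15 min RT with compound; reaction started with 1 mM NAD+ and 90 uM beta-hydroxybutyryl-CoA in 100 mM Tris-HCl pH 9.0. NADH fluorescence (ex 360/em 450) read over 4 min; last-minus-first difference.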
4-MU autofl: qHTS Assay for Spectroscopic Profiling in 4-MU Spectral Region; compound autofluorescence, 340/450 nm, 4-MU equivalents; stronger effect = higher value; AID 589, 2007; 11% of 59,000 active; max dye-equivalent concentration, M; in the data active means max dye-equivalent concentration above about 10 nM; inconclusive means mostly about 1.1 nM to 9.6 nM
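Intrinsic fluorescence at 340/450 nm (ex/em) was read after 15 min at room temperature in pH 8.0, 100 mM Tris. Each compound concentration expressed as 4-MU-equivalent concentration from a six-point 4-MU standard series on each plate.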
Numbers without * were called inactive; ! = not active in a repeat; [ ] = another dose, or the depositor's remark. Unless noted, the call rests on the fitted dose curve; in most records, active means well fitted curve in the direction sought with a large enough effect; inconclusive means small, poorly fitted or top-dose-only effect, or another doubt; inactive means no such curve, though single readings can be large; an effect the other way counts as inactive or inconclusive.

Screening COc1ccc(OC)c(NC(=O)CN2C(=O)c3ccccc3S2(=O)=O)c1 returned HSD17B inh -0.6%, AID923 -1.6%, CRE Fsk mod inconclusive and HADH2 inh 6.1%[11.4 µM].
Screening CC1(C)S[C@@H]2[C@H](NC(=O)[C@H](N)c3ccccc3)C(=O)N2[C@H]1C(=O)O returned AID923 4.1%, CRE Fsk mod -2.7%, A350 autofl 3.76e-08M* and 4-MU autofl 3.38e-08M*.
`Cc1nc(N2CCOCC2)c2nc(-c3ccccc3)n(CC3CCN(C)CC3)c2n1` gave HSD17B inh 25.1µM*, AID923 1.6%, CRE Fsk mod 4.0% and HADH2 inh inconclusive.
`c1ccc2[nH]c(-c3ccnc4ccccc34)nc2c1` gave HSD17B inh 31.6µM*, AID923 -4.0%, CRE Fsk mod 20.6% and HADH2 inh 25.1µM*.
Cc1ccc(B(O)O)cc1 was read as HSD17B inh 5.3%, AID923 -2.9% and HADH2 inh 10.3%.
`Cc1cc(C)c2c(=O)n(CC(=O)NCCCN3CCOCC3)sc2n1` gave HSD17B inh 15.8µM*, AID923 2.4%, CRE Fsk mod -18.8% and HADH2 inh 0.159µM*.
Screening CN(C)S(=O)(=O)N(CC(=O)Nc1ccccc1C(F)(F)F)c1ccccc1 returned HSD17B inh -12.1%, AID923 -0.9%, CRE Fsk mod -2.5%, A350 autofl inactive, HADH2 inh -13.8% and 4-MU autofl inactive.
Screening CCC(C)NC(=O)C1(C)CCC(=O)N1Cc1ccccc1OC (stereo unspecified) returned HSD17B inh 0.7%, AID923 -0.1%, CRE Fsk mod -8.9%, A350 autofl inactive, HADH2 inh 0.8% and 4-MU autofl inactive.
`CS(=O)(=O)N(CC(=O)NCc1ccccn1)Cc1ccc(Cl)cc1` gave HSD17B inh -19.3%, AID923 0.9%, CRE Fsk mod -9.9%, A350 autofl inactive, HADH2 inh -3.7% and 4-MU autofl inactive.
O=c1[nH]c2cc(Cl)c(Cl)cc2[nH]c1=O was read as HSD17B inh 25.1µM*!, AID923 -2.0%, CRE Fsk mod -12.9%, A350 autofl inconclusive, HADH2 inh -25.7% and 4-MU autofl inconclusive.
Screening COCCn1nnnc1C(c1cc2cc(C)ccc2[nH]c1=O)N1CCCCCC1 (stereo unspecified) returned HSD17B inh inconclusive, AID923 9.8%, CRE Fsk mod -0.6%, A350 autofl 1.39e-08M*, HADH2 inh 24.6% and 4-MU autofl 1.37e-08M*.
Screening NC(=O)CN1C(=O)C(O)(CC(=O)c2ccccc2O)c2ccccc21 (stereo unspecified) returned HSD17B inh -0.9%, AID923 2.0%, CRE Fsk mod -6.1% and HADH2 inh -9.0%.
Screening O=c1c2ccccc2ncn1Cc1nc2ccccc2s1 returned HSD17B inh 7.4%, AID923 -0.1%, CRE Fsk mod 22.9%, A350 autofl inactive, HADH2 inh -3.3% and 4-MU autofl inactive.
`CCOC(=O)c1[nH]c2ccc(OC)cc2c1NC(=O)CN1CCSCC1` gave HSD17B inh 31.6µM*, AID923 -0.2%, CRE Fsk mod inconclusive, A350 autofl 4.48e-08M*, HADH2 inh 25.1µM* and 4-MU autofl 1.26e-07M*.
`Br/C(=N\Nc1nn[nH]n1)c1ccncc1` gave HSD17B inh 0.7%[11.4 µM], AID923 0.5%[11.5 µM], CRE Fsk mod 7.0%[7.6 µM], A350 autofl inactive, HADH2 inh 1.5%[11.4 µM] and 4-MU autofl inactive.
